Screens (PubChem)
Hits are enriched below; roughly 3.1% of the tested compounds scored in any of these assays.
ATG4B inh: blocks human ATG4B protease cleavage of LC3 substrate. Q9Y4P1. ATG4B cleavage of LC3-PLA2, NBD-HPC fluorescence, 1 h. inhibition, % at 8.33 µM. 340,000 compounds, 0.51% hits. AID 504462; in the data active means inhibition above about 40%
Target sequence (Q9Y4P1 whole entry, looked up): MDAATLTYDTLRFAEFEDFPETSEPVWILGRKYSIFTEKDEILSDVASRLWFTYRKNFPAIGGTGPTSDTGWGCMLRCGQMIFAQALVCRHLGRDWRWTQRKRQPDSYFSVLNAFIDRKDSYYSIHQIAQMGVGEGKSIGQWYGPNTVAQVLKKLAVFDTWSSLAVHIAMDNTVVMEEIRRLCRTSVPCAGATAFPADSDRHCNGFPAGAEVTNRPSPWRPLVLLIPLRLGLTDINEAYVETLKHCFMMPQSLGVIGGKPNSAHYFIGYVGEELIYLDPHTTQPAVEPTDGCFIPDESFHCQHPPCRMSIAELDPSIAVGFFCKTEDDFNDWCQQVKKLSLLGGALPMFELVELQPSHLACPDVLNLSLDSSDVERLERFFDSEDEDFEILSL
MEKK3 PB1 HTS: raises or lowers MEK5 binding to the human MEKK3 PB1 domain. Q99759. bead-based flow cytometry, Alexa488-MEK5 binding to MEKK3; actives lie on both sides; 0 = blocked by unlabeled MEK5, 100 = vehicle. binding response (% of control), % at 10 µM. 290,000 compounds, 1.4% hits. AID 1529;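 active means binding response more than 3 SD above or below the average of its plate-row segment, actives on both sides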;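 further: Alexa488 bead fluorescence after subtracting the streptavidin-only scavenger bead signal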
MEKK2wt PB1 HTS: raises or lowers MEK5 binding to wildtype human MEKK2 PB1 domain. Q9Y2U5. bead flow cytometry, Alexa488-MEK5 binding to MEKK2 WT; actives lie on both sides. binding response (% of control), % at 10 µM. 290,000 compounds, 1.1% hits. AID 1531; in the data active means binding response below about 67% or above about 130%
UBC13 inh: human UBC13 polyubiquitination inhibition. P61088. inhibition, % at 20 µM. UBC13 polyubiquitin chain formation, TR-FRET. 330,000 compounds, 0.47% hits. AID 485273; in the data active means inhibition above about 45%, passing the limit was not always enough
Target sequence (P61088 whole entry, looked up): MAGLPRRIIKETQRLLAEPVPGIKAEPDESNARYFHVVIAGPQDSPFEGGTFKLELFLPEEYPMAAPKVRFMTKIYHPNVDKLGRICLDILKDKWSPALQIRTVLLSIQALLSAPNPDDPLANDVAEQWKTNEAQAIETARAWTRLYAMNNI
PREPL inh: inhibits the human prolyl oligopeptidase-like enzyme. Q4J6C6. recombinant PREPL, fluorescence polarization activity-based probe. inhibition, % at 5.96 µM. 320,000 compounds, 0.68% hits
MEKK2mut PB1 HTS: signal of MEK5 binding to mutant human MEKK2 PB1 domain; bead flow cytometry, Alexa488-MEK5 binding to MEKK2 mutant; 290,000 compounds, 0.35% hits; percent response, % at 10 µM; in the data active means percent response above about 24%, passing the limit was not always enough
PREPL confirm: human PREPL inhibition, confirmation; shares compounds with PREPL inh; recombinant PREPL, fluorescence polarization activity probe; AID 2803; 2,000 compounds, 67% hits; inhibition, % at 5.96 µM
Numbers stand for hits; - = inactive; . = no result given; [ ] = another dose, or the depositor's remark. Unless noted, no stated cut-off is given here; in the data, active means inhibition above about 43%; inactive means the rest.

SMILES	ATG4B inh	MEKK3 PB1 HTS	MEKK2wt PB1 HTS	UBC13 inh	PREPL inh	MEKK2mut PB1 HTS	PREPL confirm
O=C(c1ccc(Cl)cc1)C1CCN(Cc2ccccc2)CC1	-	-	-	-	-	-	.
c1ccc(SCc2nc3ccccc3[nH]2)cc1	-	-	-	-	-	-	.
Cc1ccc(C)c(S(=O)(=O)N2CCN(C(=O)Cn3c(=O)cnc4ccccc43)CC2)c1	-	.	.	-	-	.	.
CSc1ccc(C(=O)Nc2cc(S(=O)(=O)N3CCOCC3)ccc2N2CCOCC2)cc1[N+](=O)[O-]	-	.	.	.	.	.	.
Cc1ccn2c(NC3CCCC3)c(-c3ccccn3)nc2c1	-	-	-	-	72	-	69
Cn1c(NC(=O)C[n+]2cc(-c3ccc(Cl)cc3)n3c2CCC3)cc(=O)n(C)c1=O	-	-	-	-	43	-	46
COC(=O)c1[nH]c2ccccc2c1Sc1ccccc1	-	-	-	-	.	-	.
COC(=O)[C@]1(C)N[C@H](CN(C)S(=O)(=O)c2ccc(OC(F)(F)F)cc2)[C@@H]2C(=O)N(C)C(=O)[C@@H]21	-	.	.	-	-	.	.
Cc1ccccc1NS(=O)(=O)c1csc(C(N)=O)c1	-	-	-	-	-	-	.
Cc1ccc(C(=O)NCc2ccccn2)cc1S(=O)(=O)N1CCOCC1	-	.	.	-	-	.	.
CC(=O)c1c(C)[nH]c(C(=O)NNC(=O)c2ccc(Br)cc2)c1C	-	.	.	-	-	.	.
CC(C)(C)C(=O)COC(=O)C1=NN(c2ccccc2)C(=O)CC1	-	-	-	-	-	-	.
COc1cc2c(C#N)c(N3CCc4ccccc4C3)nc(N)c2c(N)n1	-	-	-	-	49	-	54
Cc1ccn2c(Nc3ccc4c(c3)OCO4)c(-c3ccccn3)nc2c1	-	-	-	-	77	-	67
CN(C)c1ccc(C(CNC(=O)c2ccccc2)c2c[nH]c3ccccc23)cc1 (stereo not given)	-	-	-	-	51	-	59
O=C(NC12CC3CC(CC(C3)C1)C2)C1CC(=O)N(c2ccc(Br)cc2)C1 (stereo not given)	-	-	-	-	-	-	.
O=C(Cc1cccc2ccccc12)Nc1nnc(-c2cccc([N+](=O)[O-])c2)s1	-	-	-	-	46	-	-
CC1(C)CCCN(Cc2c(O)ccc3c(=O)c(-c4nc5ccccc5s4)c(N)oc23)C1	-	-	-	-	44	-	-
COc1ccc(C=O)cc1OC(=O)N1CCOCC1	-	-	-	-	-	-	.
CN(C)c1ccc(C(CNS(=O)(=O)c2ccc(F)c(F)c2)c2c[nH]c3ccccc23)cc1 (stereo not given)	-	-	-	-	-	-	.
Cc1cccc(NC(=O)c2cc(S(=O)(=O)N3CCCCC3)ccc2Cl)n1	-	.	.	-	.	.	.
Cc1nn(CC(=O)O)c(C)c1[N+](=O)[O-]	-	-	-	-	-	-	.
O=C(C1=C[C@@H](c2ccc(Br)cc2)C[C@@H](OCCCCO)O1)N1CCN(Cc2ccc3c(c2)OCO3)CC1	-	-	-	-	67	-	59
Cc1cc(C)n2nc(CC#N)c(C#N)c2n1	-	-	-	-	-	-	.
Cc1c(C(=O)NNC(=O)c2ccccc2O)oc2ccc(Br)cc12	-	.	.	.	-	.	.
SMILES	ATG4B inh	MEKK3 PB1 HTS	MEKK2wt PB1 HTS	UBC13 inh	PREPL inh	MEKK2mut PB1 HTS	PREPL confirm
O=c1cc(-c2ccc(O)cc2)oc2c(-c3c(O)cc(O)c4c(=O)cc(-c5ccc(O)cc5)oc34)c(O)cc(O)c12	-	.	.	-	51	.	-
CCc1ccc(NC(=O)C2CCN(S(=O)(=O)c3cccs3)CC2)cc1	-	-	-	-	-	-	.
Cc1cc2cc(CNC(=O)c3ccc(Br)o3)ccc2[nH]1	-	-	53[inhibitor]	-	53	-	-
CC(Nc1nc(-c2ccc(F)cc2)cs1)c1nc2cc(Cl)c(N3CCCCC3)cc2n1CCOCCO (stereo not given)	-	-	-	-	55	-	50
c1ccc(-c2nc3ccccn3c2NC2CCCC2)nc1	-	-	-	-	63	-	65
Clc1ccc(CNc2ccc(N3CCN(Cc4ccccc4)CC3)cc2)cc1	-	-	-	-	48	-	49
NC(=O)c1ccsc1NC(=O)COC(=O)c1cc(=O)[nH]c2ccccc12	-	.	.	-	-	.	.
O=C(O)c1ccc(N/N=C/c2ccc(-c3cccc(Cl)c3)o2)cc1	-	-	-	-	57	-	55
C[C@H](CO)N1C[C@H](C)[C@@H](CN(C)C(=O)Nc2ccc(C(F)(F)F)cc2)Oc2ccc(NS(=O)(=O)c3ccccc3)cc2C1=O	-	.	.	-	46	.	45
O=C(NC(=O)N1CCN(c2ccc([N+](=O)[O-])cn2)CC1)c1c(Cl)cccc1Cl	-	-	-	-	-	-	.
CC(=O)N1CCN(c2ccc(NCc3ccc(-c4cccc(Cl)c4)o3)cc2)CC1	-	.	.	-	55	.	68
O=C(C1=C[C@H](c2ccccc2)C[C@H](OCc2ccc(CO)cc2)O1)N1CCN(Cc2ccccc2)CC1	-	-	-	-	-	-	.
NNC(=O)c1oc2nc(-c3cccs3)cc(-c3ccco3)c2c1N	.	-	-	-	62	-	65
COC(=O)c1c(NC(=O)Cc2cccs2)sc2c1CCC(C)C2 (stereo not given)	-	-	-	-	-	-	.
Cc1ccc(Nc2c(-c3ccccn3)nc3cc(C)ccn23)cc1	-	-	-	-	74	-	58
COC(=O)CCC(=O)OC1(C)C(=O)C2=CN(CC3CC3)C(c3ccc(OC)cc3)=CC2=C(Br)C1=O (stereo not given)	-	-	-10	-	69	-	56
CCOC(=O)C1CCN(C(=O)Nc2ccc3nc(-c4ccco4)c(-c4ccco4)nc3c2)CC1	-	-	-	-	60	-	64
C=CCn1c(COc2ccccc2F)nnc1SCC(=O)NC(=O)NCc1ccco1	-	-	-	-	-	-	.
Cc1c(Cl)cccc1NC(=O)CNC(=O)C1CCN(C(=O)Nc2ccccc2)CC1	-	.	.	-	-	.	.
Cc1cccc(Cl)c1OCCCCn1ccnc1	-	-	-	-	-	-	.
O=C(c1cccs1)N1CCN(c2cc(Cl)ccc2Cl)CC1	-	-	-	-	-	-	.
CCOC(=O)c1[nH]c2cc(OC)c(OC)cc2c1NC(=O)CN1CCN(c2ccc(OC)cc2)C(C)C1 (stereo not given)	.	-	-	-	85	-	78
COc1ccc(NC(=O)CSc2nc3c(c(-c4cccs4)c2C#N)CN(C)CC3)cc1OC	-	-	-	-	44	-	-
CC(=O)N1CCN(c2ccc(NCc3ccc(C)cc3)cc2)CC1	-	-	-	-	74	-	46
O=C(CN1C(=O)C2C3c4ccccc4C(c4ccccc43)C2C1=O)Nc1cccc(C(=O)O)c1 (stereo not given)	-	-	-	-	-	-	.
